Measurements from ChEMBL document CHEMBL4296182, “CO-ADD screening of NIH NCI Diversity Set V”.
For part of these data: Potency and affinity values are given separately.

Tested on: Escherichia coli
Test: Antibacterial activity against Escherichia coli ATCC 25922 (CO-ADD:GN_001); MIC in CAMBH media using NBS plates, by Resazurin F(560/590)
Assay type: functional
Settings: Concentration 20 uM, ASSAY_TEST Inhibition of Bacterial Growth, detection method Resazurin, Fluorescence (ex560/em590), MEDIA CAMHB, plate type 384well, CORNING #3640, time 18 hr

Row | SMILES | Inhibition [%]
1 | Cc1cc(O)c(C(C)C)cc1NC(=O)Nc1cccc2ccccc12 | 2.96
2 | O=S(=O)(Oc1ccc(Cl)cc1)c1cccc2cccnc12 | 8.94
3 | CN(NC(=O)C(=O)NCc1ccco1)C(=O)NC1CCCCC1 | -11.28
4 | CCCCCC(=O)N1CCCCC1 | 7.04
5 | Cn1c(=O)c2nc(CCCc3ccc([N+](=O)[O-])cc3)[nH]c2n(C)c1=O | 3.35
6 | CCOC(=O)c1nn(C)c2[nH]c(=O)n(C)c(=O)c12 | 12.75
7 | Cn1cnc([N+](=O)[O-])c1Sc1nnc(-c2cccnc2)n1C | -1.31
8 | CCOP(=O)(OCC)/C(C#N)=C/c1ccc([N+](=O)[O-])cc1 | 3.05
9 | O=[N+]([O-])c1ccccc1/C=C/C=N/N=C/c1ccccc1O | 9.06
10 | O=C(CN1CCOCC1)N1CCOCC1 | 7.84
11 | CSc1nsc(NN)n1 | 5.94
12 | CNc1ncnc2c1cnn2C1CCCCO1 (stereo not drawn) | 9.64
13 | CC(C)(C)n1nc(C2CC2)cc1NC(=O)Nc1ccccc1 | 8.62
14 | Cc1ccc(S(=O)(=O)NNC(=O)C23CCC(CC2)C3)cc1 | 7.26
15 | CCCN(CCC)CC(=O)N1CC(=O)Nc2ccccc21 | -10.49
16 | Nc1ccc(S(=O)(=O)NCC2CCCCO2)cc1 (stereo not drawn) | 1.65
17 | Cc1nn(-c2ccccc2)c2c1C(c1ccc([N+](=O)[O-])cc1)C(C#N)=C(N)O2 (stereo not drawn) | 1.25
18 | Nc1nnc(-c2cccnc2)s1 | 3.28
19 | CCOC(=O)c1ccc(NC(=O)Oc2cc(C)c(Cl)cc2C(C)C)cc1 | 4.16
20 | CC(=O)Nc1c(C)cc(OCC(=O)O)cc1C | 3.28

Row | SMILES | Inhibition [%]
21 | COc1cc(CC(=O)C(=O)O)oc(=O)c1 | -2.06
22 | Cc1cccc2c1c1ccc3c(c1n2C)C(=O)C=CC3=O | 14.66
23 | CC(=O)CC(=O)Nc1ccc2ccccc2c1 | 5.41
24 | CC(=O)OCc1cc(-c2nc3ccccc3nc2O)nn1-c1ccc(Cl)cc1 | -18.97
25 | C=CCOc1c(CCC)cc(CCC)cc1C(N)=O | 1.32
26 | C=CCOCCN(CC)CC | -9.5
27 | CCOC(=O)C(Cc1ccc(O)cc1)Nc1nc2ccccc2o1 (stereo not drawn) | 6.27
28 | Cc1cc(=O)[nH]c(N)n1 | 2.4
29 | Cc1ccc(NC(=O)N2CCN(C)CC2)cc1NC(=O)N1CCN(C)CC1 | -22.66
30 | Sc1nccn1-c1c(Cl)cccc1Cl | 0.7
31 | CC1=NC(C)(C)CC2CCC(O)C12 (stereo not drawn) | 9.74
32 | CC(C)Oc1ccc(C(=O)O)cc1 | 5.58
33 | COc1cccc(/C=C/c2nccc3ccccc23)c1OC | 11.96
34 | O=C(O)c1cc2cc(OCc3ccccc3)ccc2[nH]1 | 8.06
35 | O=C(Nc1cccc([N+](=O)[O-])c1)c1cc2ccccc2cc1O | 23.78
36 | O=C(O)C1C2OC3C(OC(=O)C31)C2Br (stereo not drawn) | 24.67
37 | Cc1n[nH]c2nc(N)nn2c1=O | 10.78
38 | CC1=CC(=O)CC(C)(C)C1(O)/C=C/C(C)=C/C(=O)O (stereo not drawn) | 1.66
39 | Cn1c2c(c(=O)n(C)c1=O)NC1(N2)C(=O)Nc2ccccc21 (stereo not drawn) | 2.31

Tested on: Klebsiella pneumoniae
Settings: Concentration 20 uM; ASSAY_TEST Inhibition of Bacterial Growth; detection method Absorption (OD600); MEDIA CAMHB; plate type 384well; NBS; CORNING #3640; time 18 hr

Row | SMILES | Inhibition [%]
40 | Cc1cc(O)c(C(C)C)cc1NC(=O)Nc1cccc2ccccc12 | 4.38
41 | O=S(=O)(Oc1ccc(Cl)cc1)c1cccc2cccnc12 | 7.96
42 | CN(NC(=O)C(=O)NCc1ccco1)C(=O)NC1CCCCC1 | 10.63
43 | CCCCCC(=O)N1CCCCC1 | 14.07
44 | Cn1c(=O)c2nc(CCCc3ccc([N+](=O)[O-])cc3)[nH]c2n(C)c1=O | 12.88
45 | CCOC(=O)c1nn(C)c2[nH]c(=O)n(C)c(=O)c12 | 11.59
46 | Cn1cnc([N+](=O)[O-])c1Sc1nnc(-c2cccnc2)n1C | 17.06
47 | CCOP(=O)(OCC)/C(C#N)=C/c1ccc([N+](=O)[O-])cc1 | 9.62
48 | O=[N+]([O-])c1ccccc1/C=C/C=N/N=C/c1ccccc1O | 2.2
49 | O=C(CN1CCOCC1)N1CCOCC1 | 3.48
50 | CSc1nsc(NN)n1 | 8.53
51 | CNc1ncnc2c1cnn2C1CCCCO1 (stereo not drawn) | 6.75
52 | CC(C)(C)n1nc(C2CC2)cc1NC(=O)Nc1ccccc1 | 7.92
53 | Cc1ccc(S(=O)(=O)NNC(=O)C23CCC(CC2)C3)cc1 | 14.92
54 | CCCN(CCC)CC(=O)N1CC(=O)Nc2ccccc21 | 8.75
55 | Nc1ccc(S(=O)(=O)NCC2CCCCO2)cc1 (stereo not drawn) | 16.22
56 | Cc1nn(-c2ccccc2)c2c1C(c1ccc([N+](=O)[O-])cc1)C(C#N)=C(N)O2 (stereo not drawn) | 12.44
57 | Nc1nnc(-c2cccnc2)s1 | -1.35
58 | CCOC(=O)c1ccc(NC(=O)Oc2cc(C)c(Cl)cc2C(C)C)cc1 | 12.01
59 | CC(=O)Nc1c(C)cc(OCC(=O)O)cc1C | 20.93

Row | SMILES | Inhibition [%]
60 | COc1cc(CC(=O)C(=O)O)oc(=O)c1 | 12.51
61 | Cc1cccc2c1c1ccc3c(c1n2C)C(=O)C=CC3=O | 10.43
62 | CC(=O)CC(=O)Nc1ccc2ccccc2c1 | 9.32
63 | CC(=O)OCc1cc(-c2nc3ccccc3nc2O)nn1-c1ccc(Cl)cc1 | 4.82
64 | C=CCOc1c(CCC)cc(CCC)cc1C(N)=O | 19.26
65 | C=CCOCCN(CC)CC | 7.56
66 | CCOC(=O)C(Cc1ccc(O)cc1)Nc1nc2ccccc2o1 (stereo not drawn) | 19.95
67 | Cc1cc(=O)[nH]c(N)n1 | 1.73
68 | Cc1ccc(NC(=O)N2CCN(C)CC2)cc1NC(=O)N1CCN(C)CC1 | 4.06
69 | Sc1nccn1-c1c(Cl)cccc1Cl | 7.58
70 | CC1=NC(C)(C)CC2CCC(O)C12 (stereo not drawn) | 11.22
71 | CC(C)Oc1ccc(C(=O)O)cc1 | 15.4
72 | COc1cccc(/C=C/c2nccc3ccccc23)c1OC | 0.37
73 | O=C(O)c1cc2cc(OCc3ccccc3)ccc2[nH]1 | 12.38
74 | O=C(Nc1cccc([N+](=O)[O-])c1)c1cc2ccccc2cc1O | 3.58
75 | O=C(O)C1C2OC3C(OC(=O)C31)C2Br (stereo not drawn) | 4
76 | Cc1n[nH]c2nc(N)nn2c1=O | -2.02
77 | CC1=CC(=O)CC(C)(C)C1(O)/C=C/C(C)=C/C(=O)O (stereo not drawn) | 3.67
78 | Cn1c2c(c(=O)n(C)c1=O)NC1(N2)C(=O)Nc2ccccc21 (stereo not drawn) | 1.11
